# The supplement of paper PMC6555819
# Columns and labels:
# Assay in all cases: PBM binding z-score (relative to random genomic background probes); higher = stronger binding; sequences stand for … in GC…GCGATTGACAGCGTAGAATGAAGG
# [1] = system: PPARg:RXRa DBDmut IVT, anti-RXR (DBD mutation: RXRa K156A/R161A, NR concentration 270 nM, RXRa partner concentration 90 nM)
# Method in brief: (§1)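 Random background probes are the reference for binding z-scores. These scores derive from regression-normalized fluorescence on custom Agilent 4×180K protein-binding microarrays incubated 1 h with ligand-free nuclear receptor dimers. Binding was detected with antibodies against each partner (one per run).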
# [2] = system: PPARg:RXRa IVT, anti-PPARg (NR concentration 270 nM, RXRa partner concentration 90 nM)
# Method in brief: as §1
# [3] = system: PPARg DBDmut:RXRa IVT, anti-PPARg (DBD mutation: PPARg1 K132A/R137A, NR concentration 270 nM, RXRa partner concentration 90 nM)
# Method in brief: as §1
# [4] = system: PPARg DBDmut IVT, anti-PPARg (DBD mutation: PPARg1 K132A/R137A, NR concentration 270 nM)
# Method in brief: as §1
# [5] = system: PPARg homodimer (NR concentration 180 nM)
# Method in brief: as §1
# [6] = system: PXR:RXRa (NR concentration 270 nM, RXRa partner concentration 90 nM)
# Method in brief: as §1
# [7] = system: PXR homodimer (NR concentration 270 nM)
# Method in brief: as §1
# [8] = system: RARa:RXR (NR concentration 270 nM, RXRa partner concentration 90 nM)
# Method in brief: as §1
# [9] = system: RARa homodimer (NR concentration 270 nM)
# Method in brief: as §1
# [10] = system: RARb:RXRa (NR concentration 270 nM, RXRa partner concentration 90 nM)
# Method in brief: as §1
# [11] = system: RARb homodimer (NR concentration 270 nM)
# Method in brief: as §1
# [12] = system: RARg:RXRa (NR concentration 270 nM, RXRa partner concentration 90 nM)
# Method in brief: as §1
# [13] = system: RARg homodimer (NR concentration 270 nM)
# Method in brief: as §1
# [14] = system: RXRa DBDmut IVT, anti-RXR (DBD mutation: RXRa K156A/R161A, NR concentration 90 nM)
# Method in brief: as §1
# [15] = system: RXRa homodimer (NR concentration 180 nM)
# Method in brief: as §1
# [16] = system: THRa:RXRa (NR concentration 90 nM, RXRa partner concentration 90 nM)
# Method in brief: as §1
# [17] = system: THRa homodimer (NR concentration 90 nM)
# Method in brief: as §1
# [18] = system: VDR homodimer (NR concentration 270 nM)
# Method in brief: as §1
Sequence,PBM binding z-score [1],PBM binding z-score [2],PBM binding z-score [3],PBM binding z-score [4],PBM binding z-score [5],PBM binding z-score [6],PBM binding z-score [7],PBM binding z-score [8],PBM binding z-score [9],PBM binding z-score [10],PBM binding z-score [11],PBM binding z-score [12],PBM binding z-score [13],PBM binding z-score [14],PBM binding z-score [15],PBM binding z-score [16],PBM binding z-score [17],PBM binding z-score [18]
TTACCAAGGTGAAAGGTAGTTGATGCACGCCTTG,2.96,3.26,0.619,0.152,0.643,0.603,-0.0575,1.41,0.138,1.56,0.674,1.1,0.73,0.0303,1.67,1.73,0.341,-0.225
ACATGTAGGTTACATCCGGGTCATTCAGGCTATG,6.27,6.09,4.52,4.01,3.27,3.95,2.86,3.98,0.622,2.43,3.01,3.84,2.29,1.4,3,3.83,2.85,3.73
GCAGACAGGTGAAACGCAGGTAACTCACGGTGGC,1.05,0.811,0.104,-0.094,-0.18,-0.51,-0.98,0.0228,-0.454,0.558,-0.171,0.892,0.295,-0.351,0.662,0.832,-0.7,-0.778
GCAGACAGGTGAAACTCAGGTAACTCAGGGTGGC,0.904,0.656,-0.318,-0.994,-0.214,0.118,-0.356,0.625,-0.536,0.901,0.42,1.03,0.566,-0.185,0.901,2.7,0.521,-0.73
AACGAAAGGTCGAGGTGAGTATAGAGAAAGGGAA,0.47,2.34,0.731,0.177,1.1,2.6,0.272,3.51,0.313,4.23,2.86,4.68,4.73,0.969,5.03,2.96,0.451,0.21
ATCTCTAGGTAAAGATAGTTCAGTGATTGCAAAT,2.16,1.82,0.778,1.85,1.19,1.38,0.822,0.722,1.29,0.865,1.2,0.619,0.722,0.503,0.395,0.879,0.445,0.789
CCTTACGGGTCACTGACACGTTATAGCATTTGGA,3.57,3.64,1.42,0.499,1.94,3.1,0.171,3.98,0.948,3.99,2.9,4.76,4.47,2.05,4.94,2.5,0.436,0.844
TCATATAGGTAAAGGTGAAAGTGGAACGATATGA,3.98,4.19,1.25,1.26,1.46,1.17,0.224,2.26,0.548,2.13,1.44,1.71,1.52,0.597,2.41,1.36,-0.306,-0.115
ATCTTTAGGTAAAAGTTCAGTGAATCCCGAGGAT,0.803,3.1,1.38,1.31,1.01,2.07,1.47,1.56,0.328,2.51,2.61,1.69,1.85,1.27,1.57,1.76,0.573,1.63
TCTATTAATTGATTAGGGCAACCGAAACAGCGGA,1.84,1.09,0.728,1.07,2.22,0.386,1.53,0.419,2.52,0.75,0.555,0.404,0.432,0.717,0.315,0.691,0.741,1.36
CCTGCTAGGGCATGGTCAGCTAATCTACAGTATG,1.27,0.942,-0.789,-1.21,-0.604,-0.584,-0.686,-0.414,-0.802,1.43,0.406,0.464,1.07,-0.538,-0.195,-0.371,-0.949,-0.585
GCACACAGGTGAAACGCAGGTAACTCAGGGTGGC,1.25,1.35,-0.286,-0.23,-0.0515,-0.134,-0.747,0.575,-0.648,0.803,0.327,1.15,0.263,-0.192,0.954,1.47,-0.486,-0.299
GGAACGAGGGCATTCGATTTGATAGCATGGCGAT,3.33,2.39,0.437,-0.411,0.257,0.991,0.161,0.538,-0.351,1.96,0.884,1.28,1.49,3.11,1.01,1.09,-0.234,1.9
CGTCCAAGGTCAGAAAGGTCAGTGAATGCCGAGT,1.91,3.14,-0.203,-0.0818,3.94,6.06,10.7,5.92,3.03,5.34,5.58,6.18,6.89,3,5.59,4.14,2.3,4.66
GATACAGGGTCACGGCCAGAGTACGCGTATTGAT,4.17,5.49,1.11,0.362,2.36,4.75,0.0972,6.41,0.744,4.89,3.98,6.54,6.18,2.92,7.78,4.17,2.03,3.26
CAAACTAGCTCAAGAGGTCAAAGTCCGCTTCCCG,0.982,2.06,0.545,0.408,2.37,5.37,1.87,5.13,1.34,3.96,4.52,4.96,4.04,2.4,5.51,3.66,1.72,3.55
